Compounds without any hit were thinned out: in the full panel of roughly 79,000, 15% have a hit. Values without a mark were called inactive. Activity calls are given as the source filed them. No stated cut-off is given here; in the data, active means growth inhibition above about 70%; inactive means the rest.
assay: NCI Yeast Anticancer Drug Screen. Data for the rad50 strain (AID 155);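 further: 0% = growth of vehicle-only cultures of the same strain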; conditions: S. cerevisiae rad50 strain growth inhibition; at 5.0 µM (retest, dose inferred, filed as 0.5); hits give high values
Summary of the method: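 A DNA repair-deficient yeast mutant serves as the test organism; compound-induced growth inhibition is calculated against vehicle-treated cells.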

Row | SMILES | growth inhibition
1 | Oc1c(Br)cc(Cl)cc1Br | -4%
2 | COc1ccc(C2Oc3ccc(Cl)cc3C=C2[N+](=O)[O-])cc1OC (stereo not given) | 89% (active)
3 | COC(=O)C(=O)CC(=O)c1cccc(Cl)c1 | 16%
4 | O/N=C(/C[N+]12CN3CN(CN(C3)C1)C2)c1ccc(I)cc1 | 0%
5 | COc1cc(CCN=Cc2cc(Cl)cc(Cl)c2O)c([N+](=O)[O-])cc1OC | 60%
6 | COc1ccc2c(c1OC)C1=C(C2=O)c2cc3c(cc2CCN1)OCO3 | -4%
7 | CC(C)(C)[Si](C)(C)OCC1OC(n2cc(I)c(N)nc2=O)C(O[Si](C)(C)C(C)(C)C)C1O[Si](C)(C)C(C)(C)C (stereo not given) | 48%
8 | O=S(=O)(Nc1ccccn1)c1ccc(NCc2c3ccccc3nc3cc(Cl)ccc23)cc1 | 0%
9 | OCc1ccc2c(c1)CC1(C2)Cc2cc3c(cc2C1O)CCC3 (stereo not given) | 20%
10 | COc1cc(C(c2cc3c(cc2O)OCO3)N2CCOCC2)ccc1O (stereo not given) | 2%
11 | CCCCCCCCCCCCCCSC(=N)N | 99% (active)
12 | Cc1ccccc1NC(=S)Nc1ccccc1O | -4%
13 | c1cc2cc(Cc3ccc4[nH]ccc4c3)ccc2[nH]1 | 21%
14 | N=C(N)c1ccc(-c2ccc(-c3ccc(C(=N)N)cc3)o2)cc1 | 17%
15 | O=c1oc2c/c(=C\c3ccccc3)c(=O)c3cccc1c3-2 | -6%
16 | CCCCCCCC(=O)/C=C/c1ccc(C)cc1 | -161%
17 | COc1ccc(CCC2(C)OCCC(C)O2)cc1 (stereo not given) | 12%
18 | O=C(O)C(SC1=NNC2(C(=O)N1)c1ccccc1-c1ccccc12)SC1=NNC2(C(=O)N1)c1ccccc1-c1ccccc12 | 4%
19 | CC1(C)NNC(=S)NN1 | 2%
20 | O=C([O-])c1ccccc1[I+]c1ccc(C2CCCCC2)cc1 | 3%

Row | SMILES | growth inhibition
21 | ClC1=C(Cl)C(Cl)(C(Cl)(Cl)Cl)C(Cl)=C1Cl | 99% (active)
22 | Cn1nc(N)c2cccnc21 | 3%
23 | CC(C)(C)c1ccc(-n2c3nc(=O)n(-c4ccccc4C(F)(F)F)c(=O)c-3cc3ccccc32)cc1 | 13%
24 | C/C(=N\Nc1ccccn1)c1ccccn1 | 47%
25 | COc1ccc2c(C)cc(N/N=C(\C)c3ccccn3)nc2c1 | 2%
26 | CC([NH-])C(=O)O.[Cu+2].[NH-]C(Cc1cnc[nH]1)C(=O)O (stereo not given) | -8%
27 | COc1ccc(C)cc1NC(=O)ON=C1CCCCC1 | 45%
28 | Oc1c(N(Cc2ccccc2)Cc2ccccc2)ccc2cccnc12 | -2%
29 | Cc1ccc2[nH]c3cc4ccncc4cc3c2c1 | -127%
30 | Cc1ccc2nn(-c3ccc(O)cc3)nc2c1 | 11%
31 | Oc1ccc2c(ccc3ccccc32)c1 | 1%
32 | ClCc1ccc2ccc3ccc(CCl)nc3c2n1 | 31%
33 | CC(=O)c1c(O)c2ccc(Cl)cc2[nH]c1=O | 73% (active)
34 | O=C(c1ccc(Cl)cc1)c1ccc(OCCCOc2ccc(C(=O)c3ccc(Cl)cc3)cc2)cc1 | -14%
35 | C=C1CC2(C[C@@H](c3ccccc3)O[C@@H](c3ccccc3)C2)OC1=O (stereo not given in full) | 20%
36 | O=C(N=Nc1c(O)[nH]c2ccccc12)C(O)(c1ccccc1)c1ccccc1 | 18%
37 | C/C(=N\O)c1ccc2c3c(ccc([N+](=O)[O-])c13)CC2 | -2%
38 | N#CS/C(Cl)=C(/C(Cl)=C(Cl)Cl)[N+](=O)[O-] | 5%
39 | N#C/C(=C1C=C/C(=N/O)C=C/1Cl)c1ccccc1 | -3%
40 | O=C1/C(=C/c2ccc(Cl)c(Cl)c2)CN(C(=O)CCN2CCOCC2)C/C1=C\c1ccc(Cl)c(Cl)c1 | 99% (active)
